From PubChem BioAssay
The source made the active and inactive calls.

Assays:
[1] = compounds binding Alexa647 anti-His antibody – biochemical, small-molecule microarray, 635 nm fluorescence, artefact control for SMM control protein annotation, primary screen (AID 1128); settings: higher = more signal;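 note: score merges feature fluorescence with signal-to-noise for each printed compound spot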
[2] = system: Human papillomavirus type 1a E7 protein (residues 1-88); assay: HPV1a E7 small-molecule binders, primary screen, biochemical, small-molecule microarray, residues 1-88, 635 nm (AID 1129); settings: small-molecule microarray binding, fluorescence 635 nm; higher = more signal
[3] = target: Focal adhesion kinase 1 (Homo sapiens) (UniProt Q05397); assay: PTK2 protein binding on printed compound slides – biochemical, small-molecule microarray, 635/667 nm fluorescence, BSA, DTT, primary screen (AID 1130); settings: 635 nm fluorescence, higher = more signal;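 note: composite of spot emission at 667 nm and signal to noise over triplicate slides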
[4] = system: Fibrinogen (Alexa647-labelled); assay: Alexa647-fibrinogen binding to printed small molecules – biochemical, small-molecule microarray, 635/667 nm fluorescence, artefact control for SMM control-protein annotation, profiling panel (AID 1131); settings: fibrinogen-A647 binding fluorescence, higher = more signal;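 note: z-score merges 667 nm fluorescence with per-spot signal-to-noise over triplicate slides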
[5] = target: Follistatin (Homo sapiens) (UniProt P19883); assay: FST protein binding to printed compounds – biochemical, small-molecule microarray, 635/667 nm fluorescence, primary screen (AID 1132); settings: 635 nm fluorescence, higher = more signal
[6] = target: Fibroblast growth factor 2 (Homo sapiens) (UniProt P09038); assay: basic fibroblast growth factor binding to printed compounds – biochemical, small-molecule microarray, 635/667 nm fluorescence, primary screen (AID 1133); settings: FGF2, fluorescence 635/667, higher = more signal
[7] = JC-1 mitochondrial potential readout, lung cancer cells – cell-based, A549, JC-1 fluorescence, basal, 24 h, 100 nL, profiling panel (AID 1138); settings: higher = more signal;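 note: A549 lung adenocarcinoma cells under basal conditions with no added stimulus; test concentration not given here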
[8] = system: Lefty1; assay: Lefty1 protein binding to printed compounds – biochemical, small-molecule microarray, 635/667 nm fluorescence, primary screen (AID 1139); settings: fluorescence 635/667, higher = more signal
[9] = system: wheat germ agglutinin (Triticum aestivum), Alexa647-labelled; assay: Alexa647-WGA lectin binding to printed small molecules – biochemical, small-molecule microarray, 635/667 nm fluorescence, artefact control for SMM control-protein annotation, profiling panel (AID 1140); settings: WGA-A647 binding, 635 nm fluorescence, higher = more signal;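 note: score merges 667 nm feature emission with signal to noise over triplicate slides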
[10] = target: Luciferin 4-monooxygenase (Photinus pyralis) (UniProt P08659); assay: inhibition of purified Photinus pyralis luciferase – biochemical, luminescence, purified enzyme, 2006 set, primary screen (AID 1141); settings: purified firefly luciferase, SteadyGlo luminescence, 30 min; higher = more signal, called active from +8 up or from −8 down;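 note: cell-free assay with purified firefly luciferase at 100 ng per well in PBS; test concentration not given here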
Chain of Luciferin 4-monooxygenase (Photinus pyralis) (P08659 whole entry, looked up): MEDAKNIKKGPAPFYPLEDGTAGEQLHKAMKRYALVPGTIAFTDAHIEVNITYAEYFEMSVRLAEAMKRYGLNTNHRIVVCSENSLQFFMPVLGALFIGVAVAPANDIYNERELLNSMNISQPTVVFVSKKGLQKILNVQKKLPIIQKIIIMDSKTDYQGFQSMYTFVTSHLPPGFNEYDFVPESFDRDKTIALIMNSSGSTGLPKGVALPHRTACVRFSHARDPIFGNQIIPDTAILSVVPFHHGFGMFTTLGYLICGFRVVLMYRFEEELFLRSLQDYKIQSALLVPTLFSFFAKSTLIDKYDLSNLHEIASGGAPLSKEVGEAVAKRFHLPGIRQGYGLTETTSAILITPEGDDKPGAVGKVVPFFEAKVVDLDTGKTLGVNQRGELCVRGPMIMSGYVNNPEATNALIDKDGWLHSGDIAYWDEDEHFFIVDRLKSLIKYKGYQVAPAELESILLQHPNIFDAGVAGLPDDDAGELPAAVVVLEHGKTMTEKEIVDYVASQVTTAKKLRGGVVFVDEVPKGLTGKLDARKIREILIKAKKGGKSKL

Chain of Fibroblast growth factor 2 (Homo sapiens) (P09038 whole entry, looked up): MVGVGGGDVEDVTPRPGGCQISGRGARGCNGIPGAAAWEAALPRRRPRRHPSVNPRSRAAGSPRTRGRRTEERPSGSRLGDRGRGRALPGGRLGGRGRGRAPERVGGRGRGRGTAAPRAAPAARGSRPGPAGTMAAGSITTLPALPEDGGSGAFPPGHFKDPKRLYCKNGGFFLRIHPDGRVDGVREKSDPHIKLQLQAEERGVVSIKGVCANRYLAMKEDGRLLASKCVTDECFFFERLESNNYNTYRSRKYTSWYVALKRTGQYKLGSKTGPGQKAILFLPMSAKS
Chain of Follistatin (Homo sapiens) (P19883 whole entry, looked up): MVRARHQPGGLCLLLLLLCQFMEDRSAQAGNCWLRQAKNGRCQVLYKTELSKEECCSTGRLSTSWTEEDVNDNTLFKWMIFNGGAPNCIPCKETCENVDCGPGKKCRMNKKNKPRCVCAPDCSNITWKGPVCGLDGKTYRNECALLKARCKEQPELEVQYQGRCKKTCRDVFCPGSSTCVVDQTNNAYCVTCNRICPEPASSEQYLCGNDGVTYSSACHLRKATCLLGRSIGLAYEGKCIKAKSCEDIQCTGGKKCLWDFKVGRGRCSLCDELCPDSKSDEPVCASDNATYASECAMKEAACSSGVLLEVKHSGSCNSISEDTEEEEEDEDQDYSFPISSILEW
Chain of Focal adhesion kinase 1 (Homo sapiens) (Q05397 whole entry, looked up): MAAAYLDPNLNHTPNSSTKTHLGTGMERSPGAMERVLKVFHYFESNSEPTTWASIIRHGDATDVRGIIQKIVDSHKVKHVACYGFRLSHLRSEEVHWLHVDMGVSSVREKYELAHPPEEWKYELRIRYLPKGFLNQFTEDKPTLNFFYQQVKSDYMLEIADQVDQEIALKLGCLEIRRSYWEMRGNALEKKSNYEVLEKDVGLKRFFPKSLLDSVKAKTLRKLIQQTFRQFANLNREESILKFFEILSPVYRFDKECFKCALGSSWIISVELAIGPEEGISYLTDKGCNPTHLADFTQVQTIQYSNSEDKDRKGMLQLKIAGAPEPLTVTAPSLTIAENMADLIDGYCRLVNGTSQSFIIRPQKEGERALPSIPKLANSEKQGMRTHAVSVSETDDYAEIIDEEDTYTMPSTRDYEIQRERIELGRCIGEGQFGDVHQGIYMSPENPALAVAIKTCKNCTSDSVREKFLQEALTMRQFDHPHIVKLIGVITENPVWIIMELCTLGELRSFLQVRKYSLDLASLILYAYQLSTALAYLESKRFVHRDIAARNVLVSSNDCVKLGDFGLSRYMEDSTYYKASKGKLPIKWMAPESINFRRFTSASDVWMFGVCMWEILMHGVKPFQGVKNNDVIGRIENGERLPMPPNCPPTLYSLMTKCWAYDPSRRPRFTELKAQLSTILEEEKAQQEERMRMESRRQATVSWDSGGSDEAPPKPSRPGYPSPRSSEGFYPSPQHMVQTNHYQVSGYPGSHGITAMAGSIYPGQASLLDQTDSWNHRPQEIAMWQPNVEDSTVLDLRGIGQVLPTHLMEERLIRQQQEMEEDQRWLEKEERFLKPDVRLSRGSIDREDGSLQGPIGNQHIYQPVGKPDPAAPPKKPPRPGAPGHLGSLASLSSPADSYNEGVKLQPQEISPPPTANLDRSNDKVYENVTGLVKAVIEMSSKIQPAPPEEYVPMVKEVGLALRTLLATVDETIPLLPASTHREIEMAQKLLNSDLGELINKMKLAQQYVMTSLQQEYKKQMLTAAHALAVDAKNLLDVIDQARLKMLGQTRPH

| SMILES | composite z-score [1] | composite z-score [2] | composite z-score [3] | composite z-score [4] | composite z-score [5] | composite z-score [6] | z-score [7] | composite z-score [8] | composite z-score [9] | z-score [10] |
| --- | --- | --- | --- | --- | --- | --- | --- | --- | --- | --- |
| CC(C)N1CC=CC23O[C@@H]4C=CCOC(=O)[C@@H]4[C@H]2C(=O)N(CCO)[C@@H]3C1=O (stereo not given in full) | 0.386 | -0.586 | -0.346 | -0.766 | -0.22 | -1.33 | -0.346 | 0.103 | -0.249 | -0.0322 (inactive) |
| C=CCC(OC(C)=O)[C@@H]1[C@@H](N(Cc2ccc(-c3ccccc3)cc2)C(=O)Cc2ccc(OC)cc2)c2cc(OCCCO)ccc2N1C(=O)c1ccc2ccccc2n1 (stereo not given in full) | 0.009 | 0.0656 | 0.0569 | 0.534 | 0.45 | 0.635 | 1.34 | 0.221 | 0.22 | -0.592 (inactive) |
| Cc1ccc(S[C@]2(C(=O)NCc3ccccc3)CC(=O)N(Cc3ccccc3Cl)[C@@H]2c2ccc(CO)cc2I)cc1 | 2.92 | -0.162 | -0.0602 | 0.999 | 0.0508 | -0.871 | 0.00439 | -0.366 | 0.947 | 0.831 (inactive) |
| CCOC(=O)C[C@H]1[C@H](OC(=O)c2ccc(-c3ccccc3)cc2)[C@@H](NC(=O)Cc2ccc(OC)cc2)c2cc(OCCCO)ccc2N1C(=O)c1ccc2ccccc2n1 | 0.262 | 0.644 | 0.529 | 0.897 | -0.0303 | -0.433 | 0.895 | 0.484 | 0.419 | -0.639 (inactive) |
| CN1C(=O)C2C=CC(C(O)c3ccccn3)N(Nc3ccccc3)C2C1=O (stereo not given) | 0.621 | 0.302 | -0.187 | 1.03 | 0.563 | 0.213 | -0.633 | 0.125 | 0.489 | -1.12 (inactive) |
| COCCOC(=O)N1C(=O)[C@@]2(c3ccccc31)[C@H](C(=O)NC[C@H](O)c1ccccc1)[C@H]1C(=O)O[C@H](c3ccccc3)[C@H](c3ccccc3)N1[C@@H]2c1ccc(OCCO)cc1 | 0.791 | 1.15 | 0.367 | 0.715 | 1.47 | 1.77 | -0.542 | 1.58 | 0.387 | 0.888 (inactive) |
| COc1ccc(C#Cc2ccc3c(c2)[C@]2(C(=O)N3)[C@H](c3ccc(O)cc3)N3[C@H](c4ccccc4)[C@H](c4ccccc4)OC(=O)[C@H]3[C@@H]2C(=O)N2CCCCCCC2)cc1 | 0.477 | 1.22 | 0.75 | 0.702 | 1.49 | 1.02 | -0.067 | 1.61 | 1.35 | -1.78 (inactive) |
| COc1c(C)cc(-c2cc3c(c(-c4ccc(Oc5ccccc5)cc4)n2)[Si](C(C)C)(C(C)C)OC3)cc1C | -0.271 | -0.582 | -0.0939 | -0.551 | -0.228 | 0.515 | 0.577 | 0.38 | -0.0472 | 0.279 (inactive) |
| O=C1O[C@H](c2ccccc2)[C@H](c2ccccc2)N2[C@H]1[C@@H](C(=O)Nc1nc3ccccc3s1)[C@]1(C(=O)Nc3ccccc31)[C@H]2c1ccc(O)cc1 | 0.156 | 1.24 | 0.19 | 0.921 | 1.32 | 1.47 | -2.12 | 1.08 | 0.705 | -0.647 (inactive) |
| CO[C@H]1O[C@H](CO)[C@@H](OC(=O)Nc2ccc(Oc3ccccc3)cc2)[C@H](OC(=O)Nc2ccccc2)[C@H]1OC(=O)Nc1ccccc1 | 1.88 | 1.27 | 1.12 | 0.985 | 1.07 | 1.61 | -1.69 | 0.444 | 1.08 | -0.923 (inactive) |
| C=CC(COC(C)=O)NS(=O)(=O)c1ccc(Br)cc1 (stereo not given) | 0.192 | 0.971 | -0.271 | 0.596 | 0.902 | 0.608 | 0.499 | 0.673 | 0.0285 | -0.481 (inactive) |
| CN(C)CCCCCCNC(=O)[C@H]1C[C@H]2C(=O)N[C@@H](CCCCN)C(=O)N2[C@H]1c1ccc(O)cc1 | 3.12 | 1.31 | -0.108 | 0.953 | 1.44 | 1.61 | 0.868 | 1.75 | 1.36 | -0.62 (inactive) |
| CC(=O)C1=CCC(c2ccccc2)N(S(=O)(=O)c2ccc(C)cc2)C1 (stereo not given) | 1.8 | 1.19 | 0.362 | 0.757 | 0.798 | -0.194 | -1.16 | 0.176 | 1.21 | 1.6 (inactive) |
| C=CC[C@@]1(C(=O)N2CCOCC2)N=C(c2ccc(OCCCO)cc2)O[C@@H]1c1ccccc1N=[N+]=[N-] | 1.58 | 1.24 | 0.304 | 0.752 | 1.33 | 1.05 | 0.0318 | 0.135 | 1.13 | -11.4 (active) |
| C#CCN(C(/C=C/c1ccccc1)CO)C(C(=O)O)c1ccccc1 (stereo not given) | -0.375 | -1.19 | 0.492 | 0.116 | -0.523 | -0.354 | -1.04 | -0.346 | -0.0819 | -0.104 (inactive) |
| COc1ccc(NN2C(C(O)c3ccc(OC)c(OCc4ccccc4)c3)C=CC3C(=O)N(C4CCCCC4)C(=O)C32)cc1 (stereo not given) | 0.867 | 1.21 | 0.625 | 1.01 | 1.29 | 0.0862 | 0.492 | 0.461 | 0.571 | 1.16 (inactive) |
| COc1ccc([Si](C)(C)[C@H]2[C@H](CC(=O)N(CCO)Cc3ccccc3)O[C@@]3(C(=O)N(Cc4cccc(N5CCC5=O)c4)c4ccccc43)[C@@H]2C)cc1 | 2.18 | 1.03 | 0.222 | 0.279 | 1.12 | 1.68 | -0.166 | 1.33 | 0.767 | 0.272 (inactive) |
| COc1ccc(CCNC(=O)[C@@]2(Sc3ccc(C)cc3)CC(=O)N(Cc3ccccc3Cl)[C@@H]2c2ccc(CO)cc2I)cc1 | 2.25 | 0.349 | -0.0568 | 0.35 | 1.03 | 0.664 | 2.03 | -0.954 | 0.593 | 0.674 (inactive) |
| CCOC(=O)C1=CCC(c2ccc(C#N)cc2)N(S(=O)(=O)c2ccc(C)cc2)C1 (stereo not given) | 1.64 | 1.2 | 0.047 | 0.824 | 0.552 | 0.168 | -0.142 | -0.303 | 1.19 | 0.115 (inactive) |
| O=C/C=C/c1ccc2c(c1)OCO2 | 1.33 | 0.128 | 0.247 | -0.696 | 0.952 | 0.398 | 0.231 | 0.401 | -0.273 | -1.04 (inactive) |
| COc1ccc(C#Cc2ccc3c(c2)[C@]2(C(=O)N3)[C@H](C(=O)NC[C@H](O)c3ccccc3)[C@H]3C(=O)O[C@H](c4ccccc4)[C@H](c4ccccc4)N3[C@@H]2c2ccccc2OCCO)cc1 | 1.05 | 1.19 | 0.686 | 0.844 | 1.09 | 0.604 | -1.79 | 1.42 | 0.855 | -0.361 (inactive) |
| O=C(O)[C@H]1C[C@H]2C(=O)NCC(=O)N2[C@H]1c1ccc(O)cc1 | 2.65 | -0.722 | 0.0888 | -0.908 | 1.32 | 1.05 | 1.97 | 0.368 | -0.0842 | -1.54 (inactive) |
| C[N+](C)(C)CCCCCCNC(=O)[C@H]1C[C@H]2C(=O)N3CCC[C@H]3C(=O)N2[C@H]1c1ccc(O)cc1 | -0.167 | 0.0132 | -0.166 | -0.876 | 1.14 | 0.693 | -1.39 | 1.12 | -0.411 | 0.908 (inactive) |
| CCOC(=O)[C@H]1C[C@H]2O[C@@]23C[C@H]1C(=O)N1CCCC1[C@@H]3O[Si](C)(C)C(C)(C)C (stereo not given in full) | -0.288 | -0.311 | -0.349 | -0.466 | -0.068 | -0.0656 | -0.341 | 0.225 | -0.339 | 0.261 (inactive) |
| C=C(CCCC)C(=O)CC[C@H](OC(=O)c1cccnc1)c1cccc(OCCO)c1 | 0.637 | -0.395 | -0.262 | -0.847 | 0.254 | 0.275 | 1.28 | 0.563 | -0.288 | -1.2 (inactive) |
